The source of these data is PubChem BioAssay (NCI).

About 83,000 compounds went through this panel and 20% of them were active in at least one assay; those are over-represented in the sample as a whole.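 Values shown are percent growth following 48 h exposure of cells in 96-well plates to a single concentration of compound; below 10 was considered active.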 Unmarked numbers belong to inactive results. Calls of active or inactive are those of the source.

One experiment deals with NCI-H522 lung. Put plainly: NCI-60 one-dose screen, 48 h (100 = growth as untreated, 0 = no growth, -100 = all killed). Conditions: 10 µM.
`CCOC(=O)c1cc(-c2ccccc2)nc(N)n1`: the growth was 95.5%.
Consider `COc1cc(C)c2sc3ccccc3c(=O)c2c1NCCN(C)C`, for which the growth was 80.1%.
On to `C/C=C\COc1cc(C)c(Cl)cc1Cl`, for which the growth was 119%.
On the same count and under the same terms, under `NC(N)=NS(=O)(=O)c1ccc(Nc2ccc3nnc(-c4ccncc4)n3n2)cc1` stands -57.2% (active); under `COc1ccc(C2C=C(c3ccc(Cl)c(Cl)c3)N=C3SC(C)=CN32)cc1` (stereo unspecified), 77.3%.
As for `CC(=O)OC1Oc2ccccc2-c2oc(=O)c(-c3ccc(F)cc3)cc21` (stereo unspecified), the growth was 42.5%.
Still for that read-out and setting: the same measure for `CS(=O)(=O)Nc1ccc(Nc2c3ccccc3nc3cc(Cl)ccc23)cc1`: 16.2%; for `COc1cc2nc(Sc3sc(N)nc3C)n(-c3ccc(Oc4ccccc4)cc3)c(=O)c2cc1OC`: 83.7%.
For `CCOC(=O)c1sc(NC(=O)c2cc(OC)c(OC)c(OC)c2)nc1C`, the growth was 67.4%.
In the case of `O=C(Nc1ccc(OCc2nnc(-c3ccccc3)o2)c(F)c1)Nc1ccc(Cl)c(Cl)c1`, the growth was 35%.
In the case of `COc1ccc(/C=C2\SC(=S)N(CCCN3CCOCC3)C2=O)c(OC)c1`, the growth was 79.7%.
On the same count and under the same terms, under `CCSc1nc2c([nH]1)c(=O)n(C)c(=S)n2C` stands 102%; under `CCNC(=S)NN`, 105%.
With `COc1ccc(-c2ccc(-c3ccc(C(=N)N)c(F)c3)s2)cc1`, the growth was -76.5% (active).
For the compound `O=C(c1ccc(Cl)cc1)c1no[n+]([O-])c1C(=O)c1ccc(Cl)cc1`, the growth is -77.8% (active).
Consider `COc1cccc2c1O/C(=C\c1ccc([N+](=O)[O-])s1)C2=O`, for which the growth is -65% (active).
On the same count and under the same terms, the same measure for `NCCNc1ccc2cc(-c3nc4ccccc4[nH]3)c(=O)oc2c1`: 97.3%; for `Fc1ccc(Nc2ccnc(N3CCN(c4ccnc5cc(Cl)ccc45)CC3)n2)cc1`: 43.4%; for `Clc1cc(Cl)c(Cl)c(-c2nc(-c3cccnc3)cs2)c1`: -51% (active).
Take `CCCc1c(CC)c(=N)c2ccccc2n1C`: the growth was 73.6%.
In the case of `N#CN1CC[C@H](C(=O)Nc2ncc(-c3ccccc3)s2)C1`, the growth is -35.6% (active).
On the same count and under the same terms, under `C[N+]1=C(/C=C/c2ccc(I)cc2)C(C)(C)c2ccccc21` stands 68.8%; under `Clc1cc(Cl)c(OCCCCCCN2CCNCC2)c(Cl)c1`, 55.1%.
As for `COCCOC(=O)NC(=O)Nc1ccc(C(=O)c2ccc(Cl)cc2)cc1`, the growth was 10.7%.
As to `CCCCCCCCCCSC(=N)N` (tested in a mixture with another compound), the growth was 53.7%.
The same measure, in the same setting: the same measure for `COc1cc(-c2nc3ccccc3[nH]2)ccc1OCc1nnc(-c2ccc(Br)cc2)o1`: 93.9%.
On the same count and under the same terms, under `O=S(=O)(NCCO)c1ccc(OCCOc2ccc(S(=O)(=O)NCCO)cc2)cc1` stands 91.7%; under `Cc1ccc([P+](Cc2ccccc2)(c2ccccc2)c2ccccc2)cc1`, -21.6% (active).
Take `O=C(Nc1cccc(Cl)c1)OCC(COC(=O)Nc1cccc(Cl)c1)(COC(=O)Nc1cccc(Cl)c1)[N+](=O)[O-]`: the growth is 27.4%.
Take `COc1ccc(Cn2cc3c(c2-c2cc(OC)c(OC)c(OC)c2)CCc2cnoc2-3)cc1N`: the growth was 32.3%.
In the case of `COc1ccc(-c2nnc(SCC(=O)c3ccccc3)o2)cc1`, the growth was 83.9%.
`Cc1ccc([P+](Cc2ccc([N+](=O)[O-])cc2)(c2ccc(C)cc2)c2ccc(C)cc2)cc1`: the growth is 0.971% (active).
Same read-out and setting: under `Cc1cc(Cl)ccc1Nc1nc(C(F)(F)F)ccc1C(=O)N/N=C/c1ccccc1Cl` stands -2.69% (active); under `O=C(OCc1ncc(-c2ccc(C(F)(F)F)cc2)c(NC2CCCCCC2)n1)c1c(F)c(F)c(F)c(F)c1F`, 38.4%.
The same measure, in the same setting: the same measure for `O=C1CC(c2cccc(-c3cccnc3)c2)=Nc2ccc(Br)cc2N1`: 22.5%; for `c1ccc(OCCC[P+](c2ccccc2)(c2ccccc2)c2ccccc2)cc1`: -7.37% (active); for `COCCNCC(O)Cn1c2ccc(Cl)cc2c2cc(Cl)ccc21` (stereo unspecified): -62.8% (active).
Same read-out and setting: the same measure for `Nc1cc2c(cc1Cl)-c1ccc(Cl)cc1C2=O`: 90.3%.

The next experiment has as its system A549/ATCC NSCLC. The experiment is described as above. Conditions: 10 µM.
Consider `CCOC(=O)c1cc(-c2ccccc2)nc(N)n1`, for which the growth is 102%.
As to `COc1cc(C)c2sc3ccccc3c(=O)c2c1NCCN(C)C`, the growth was 28.8%.
Turning to `C/C=C\COc1cc(C)c(Cl)cc1Cl`, the growth is 91.8%.
As for `NC(N)=NS(=O)(=O)c1ccc(Nc2ccc3nnc(-c4ccncc4)n3n2)cc1`, the growth is 108%.
For `COc1ccc(C2C=C(c3ccc(Cl)c(Cl)c3)N=C3SC(C)=CN32)cc1` (stereo unspecified), the growth is 81.6%.
On the same count and under the same terms, the same measure for `CC(=O)OC1Oc2ccccc2-c2oc(=O)c(-c3ccc(F)cc3)cc21` (stereo unspecified): 57.8%.
Same read-out and setting: under `CS(=O)(=O)Nc1ccc(Nc2c3ccccc3nc3cc(Cl)ccc23)cc1` stands 9.01% (active); under `COc1cc2nc(Sc3sc(N)nc3C)n(-c3ccc(Oc4ccccc4)cc3)c(=O)c2cc1OC`, 83.3%.
With `CCOC(=O)c1sc(NC(=O)c2cc(OC)c(OC)c(OC)c2)nc1C`, the growth was 101%.
As for `O=C(Nc1ccc(OCc2nnc(-c3ccccc3)o2)c(F)c1)Nc1ccc(Cl)c(Cl)c1`, the growth was 55.5%.
Regarding `COc1ccc(/C=C2\SC(=S)N(CCCN3CCOCC3)C2=O)c(OC)c1`, the growth is 102%.
Same read-out and setting: the same measure for `CCSc1nc2c([nH]1)c(=O)n(C)c(=S)n2C`: 107%.
The same measure, in the same setting: under `CCNC(=S)NN` stands 72.5%; under `COc1ccc(-c2ccc(-c3ccc(C(=N)N)c(F)c3)s2)cc1`, -81.9% (active).
On the same count and under the same terms, under `O=C(c1ccc(Cl)cc1)c1no[n+]([O-])c1C(=O)c1ccc(Cl)cc1` stands 104%; under `COc1cccc2c1O/C(=C\c1ccc([N+](=O)[O-])s1)C2=O`, 78.5%; under `NCCNc1ccc2cc(-c3nc4ccccc4[nH]3)c(=O)oc2c1`, 102%.
In the case of `Fc1ccc(Nc2ccnc(N3CCN(c4ccnc5cc(Cl)ccc45)CC3)n2)cc1`, the growth is 25%.
As for `Clc1cc(Cl)c(Cl)c(-c2nc(-c3cccnc3)cs2)c1`, the growth is 78.9%.
On the same count and under the same terms, under `CCCc1c(CC)c(=N)c2ccccc2n1C` stands 50.4%; under `N#CN1CC[C@H](C(=O)Nc2ncc(-c3ccccc3)s2)C1`, -5.79% (active); under `C[N+]1=C(/C=C/c2ccc(I)cc2)C(C)(C)c2ccccc21`, 109%.
Same read-out and setting: under `Clc1cc(Cl)c(OCCCCCCN2CCNCC2)c(Cl)c1` stands 53.8%.
The same measure, in the same setting: the same measure for `COCCOC(=O)NC(=O)Nc1ccc(C(=O)c2ccc(Cl)cc2)cc1`: 41.8%; for `CCCCCCCCCCSC(=N)N` (tested in a mixture with another compound): 75.3%.
For `COc1cc(-c2nc3ccccc3[nH]2)ccc1OCc1nnc(-c2ccc(Br)cc2)o1`, the growth was 90.2%.
On to `O=S(=O)(NCCO)c1ccc(OCCOc2ccc(S(=O)(=O)NCCO)cc2)cc1`, for which the growth was 95%.
`Cc1ccc([P+](Cc2ccccc2)(c2ccccc2)c2ccccc2)cc1`: the growth was 18.1%.
For `O=C(Nc1cccc(Cl)c1)OCC(COC(=O)Nc1cccc(Cl)c1)(COC(=O)Nc1cccc(Cl)c1)[N+](=O)[O-]`, the growth is 26.2%.
On the same count and under the same terms, the same measure for `COc1ccc(Cn2cc3c(c2-c2cc(OC)c(OC)c(OC)c2)CCc2cnoc2-3)cc1N`: 28.5%; for `COc1ccc(-c2nnc(SCC(=O)c3ccccc3)o2)cc1`: 98.1%; for `Cc1ccc([P+](Cc2ccc([N+](=O)[O-])cc2)(c2ccc(C)cc2)c2ccc(C)cc2)cc1`: 81%.
Same read-out and setting: under `Cc1cc(Cl)ccc1Nc1nc(C(F)(F)F)ccc1C(=O)N/N=C/c1ccccc1Cl` stands 13.5%; under `O=C(OCc1ncc(-c2ccc(C(F)(F)F)cc2)c(NC2CCCCCC2)n1)c1c(F)c(F)c(F)c(F)c1F`, 48.9%.
For the compound `O=C1CC(c2cccc(-c3cccnc3)c2)=Nc2ccc(Br)cc2N1`, the growth is 38.1%.
On the same count and under the same terms, the same measure for `c1ccc(OCCC[P+](c2ccccc2)(c2ccccc2)c2ccccc2)cc1`: 25.6%; for `COCCNCC(O)Cn1c2ccc(Cl)cc2c2cc(Cl)ccc21` (stereo unspecified): -10.2% (active); for `Nc1cc2c(cc1Cl)-c1ccc(Cl)cc1C2=O`: 85.7%.
